The AC50 is the concentration at which the activity in the assay is half-maximal.

Several values for one entry are separate records, joined by “and”; a condition that tells them apart may be missing. Identical values can stand only once. Records with an inconclusive call do not appear. Some compounds were tested as several samples or in several runs, with calls that do not always agree. Activity calls are given as the source filed them. How the source made its calls, unless noted: active means hit-call score of the fitted dose curve at least 0.9, where 1 is the maximum; inconclusive means response in the unintended direction; inactive means score below 0.9.

The values below come from PubChem BioAssay (EPA / NIEHS).

Chain of Nuclear receptor subfamily 1 group I member 2 (Mus musculus) (O54915 whole entry, looked up): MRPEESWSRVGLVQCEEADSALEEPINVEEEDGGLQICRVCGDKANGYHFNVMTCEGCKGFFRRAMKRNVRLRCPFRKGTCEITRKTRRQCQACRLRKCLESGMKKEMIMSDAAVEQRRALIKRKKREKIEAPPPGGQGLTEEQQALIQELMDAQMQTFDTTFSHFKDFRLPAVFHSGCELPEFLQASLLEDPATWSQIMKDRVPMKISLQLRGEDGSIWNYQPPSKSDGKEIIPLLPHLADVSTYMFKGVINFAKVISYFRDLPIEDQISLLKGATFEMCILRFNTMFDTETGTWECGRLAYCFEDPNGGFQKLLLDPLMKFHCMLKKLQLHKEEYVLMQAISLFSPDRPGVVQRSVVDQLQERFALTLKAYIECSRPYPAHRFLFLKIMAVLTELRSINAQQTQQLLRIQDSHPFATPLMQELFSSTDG

The target in the first assay is mouse Peroxisome Proliferator-activated Receptor gamma (PPARg), Pparg (gene 19016) (UniProt P37238). Description: ATG_mPPARg_XSP2: Attagene TRANS-FACTORIAL Multi-Species (XSP2) HepG2 Assay for mouse Peroxisome Proliferator-activated Receptor gamma (PPARg) (AID 2283830).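 Further: hits are gains in reporter mRNA above DMSO so AC50 marks activation.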 The gist of the method: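 HepG2 cells transiently transfected with GAL4-UAS reporter units for chimeric NR-Gal4 proteins including mouse PPARg, exposed 24 h; medium contained 3 nM 6-alpha-fluorotestosterone and 1.5 nM norgestrel. Reporter mRNA quantified by RT-PCR, HpaI digestion and capillary electrophoresis, vs DMSO.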
Chain of mouse Peroxisome Proliferator-activated Receptor gamma (PPARg), Pparg (gene 19016) (P37238 whole entry, looked up, the tested form may be a part): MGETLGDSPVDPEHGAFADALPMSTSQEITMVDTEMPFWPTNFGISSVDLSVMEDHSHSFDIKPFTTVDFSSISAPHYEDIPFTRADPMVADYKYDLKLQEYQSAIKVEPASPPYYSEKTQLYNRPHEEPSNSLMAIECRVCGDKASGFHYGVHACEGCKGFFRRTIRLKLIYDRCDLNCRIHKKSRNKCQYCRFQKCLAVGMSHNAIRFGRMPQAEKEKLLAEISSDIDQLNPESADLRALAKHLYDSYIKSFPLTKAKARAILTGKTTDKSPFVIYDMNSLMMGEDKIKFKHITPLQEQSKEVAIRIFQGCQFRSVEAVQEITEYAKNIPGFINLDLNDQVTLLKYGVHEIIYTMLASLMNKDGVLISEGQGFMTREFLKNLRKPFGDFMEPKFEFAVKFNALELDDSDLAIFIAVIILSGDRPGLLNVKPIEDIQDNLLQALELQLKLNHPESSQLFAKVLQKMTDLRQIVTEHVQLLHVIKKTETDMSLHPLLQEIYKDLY
Turning to `Oc1ccc(C(c2ccc(O)cc2)(C(F)(F)F)C(F)(F)F)cc1`, the concentration at half-maximal activity (AC50) was 33.4 µM (active) and the call was inactive.

Take `ClC(Cl)=C(c1ccc(Cl)cc1)c1ccc(Cl)cc1`: the call was inactive.

On to `CCOC(=O)C(O)(c1ccc(Cl)cc1)c1ccc(Cl)cc1`, for which the concentration at half-maximal activity (AC50) is 10.6 µM (active) and 22.3 µM (active).

Turning to `CC(c1ccc(O)cc1)(c1ccc(O)cc1)c1ccc(O)cc1`, the compound was classed as inactive.

As for `CC(C)(c1ccccc1)c1ccc(O)cc1`, the compound was classed as inactive.

With `Cc1cc(-c2ccc(N)c(C)c2)ccc1N`, the AC50 was 27.7 µM (active) and 55.5 µM (active); the compound was called inactive.

For `c1cc2ccc3cccc4ccc(c1)c2c34`, the AC50 is 27.9 µM (active) and the result was inactive.

In the case of `Clc1ccc(C(c2ccccc2Cl)C(Cl)(Cl)Cl)cc1` (stereo not given), the outcome was inactive.

The next assay has as its target Nuclear receptor subfamily 1 group I member 2 (Mus musculus) (UniProt O54915). Nature of the assay: ATG_mPXR_XSP2: Attagene TRANS-FACTORIAL Multi-Species (XSP1) HepG2 Assay for mouse Pregnane X Receptor (PXR) (AID 2283831). The gist of the method:
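Fluorescence signals from capillary electrophoresis of RT-PCR-amplified reporter mRNA give the readout, gain-of-signal versus DMSO. Transfected HepG2 cells, 24 h dosing, medium contained 3 nM 6-alpha-fluorotestosterone and 1.5 nM norgestrel.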
For `Oc1ccc(C(c2ccc(O)cc2)(C(F)(F)F)C(F)(F)F)cc1`, the result was inactive.

For the compound `ClC(Cl)=C(c1ccc(Cl)cc1)c1ccc(Cl)cc1`, the outcome was inactive.

As for `CCOC(=O)C(O)(c1ccc(Cl)cc1)c1ccc(Cl)cc1`, the concentration at half-maximal activity (AC50) is 7.9 µM (active) and 8.04 µM (active).

For `Cc1cc(-c2ccc(N)c(C)c2)ccc1N`, the half-maximal activity concentration (AC50) was 5.2 µM (active) and the outcome was inactive.

Take `CC(C)(O)C(=O)Nc1ccc([N+](=O)[O-])c(C(F)(F)F)c1`: the outcome was inactive.

With `c1cc2ccc3cccc4ccc(c1)c2c34`, the AC50 is 19.6 µM (active) and 15 µM (active).

`C[C@]12CCC(=O)C=C1CC[C@@H]1[C@@H]2CC[C@]2(C)C(=O)CC[C@@H]12`: the result was inactive.

As for `Clc1ccc(C(c2ccccc2Cl)C(Cl)(Cl)Cl)cc1` (stereo not given), the AC50 was 5.09 µM (active).

Another assay deals with zebrafish Thyroid Hormone Receptor alpha (TRa), thraa (gene 30670) (UniProt Q98867). Description: ATG_zfTRa_XSP2: Attagene TRANS-FACTORIAL Multi-Species (XSP1) HepG2 Assay for zebrafish Thyroid Hormone Receptor alpha (TRa) (AID 2283832).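 Further: actives raise zebrafish TRa-Gal4 reporter transcript above DMSO baseline.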 The gist of the method: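 Transient transfection of human HepG2 with GAL4-UAS reporter units, then 24 h chemical treatment. RNA isolated, reverse-transcribed, PCR-amplified, FAM-labelled, HpaI-digested and run on capillary electrophoresis. Gain-of-signal relative to DMSO.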
Chain of zebrafish Thyroid Hormone Receptor alpha (TRa), thraa (gene 30670) (Q98867 whole entry, looked up, the tested form may be a part): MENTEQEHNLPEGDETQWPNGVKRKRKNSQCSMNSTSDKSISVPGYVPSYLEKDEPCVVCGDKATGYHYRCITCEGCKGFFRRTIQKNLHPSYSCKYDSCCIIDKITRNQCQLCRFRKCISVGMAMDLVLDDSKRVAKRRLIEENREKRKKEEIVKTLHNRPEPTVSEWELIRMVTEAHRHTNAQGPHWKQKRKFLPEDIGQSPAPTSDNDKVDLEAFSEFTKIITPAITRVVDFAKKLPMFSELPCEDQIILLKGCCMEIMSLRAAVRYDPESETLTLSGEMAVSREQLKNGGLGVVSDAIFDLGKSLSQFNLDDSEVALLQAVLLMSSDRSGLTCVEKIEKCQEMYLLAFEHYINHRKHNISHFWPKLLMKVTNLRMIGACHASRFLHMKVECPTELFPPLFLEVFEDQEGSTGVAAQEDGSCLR
On to `Oc1ccc(C(c2ccc(O)cc2)(C(F)(F)F)C(F)(F)F)cc1`, for which the compound was classed as inactive.

With `CCOC(=O)C(O)(c1ccc(Cl)cc1)c1ccc(Cl)cc1`, the compound was called inactive.

For the compound `CC(c1ccc(O)cc1)(c1ccc(O)cc1)c1ccc(O)cc1`, the result was inactive.

For `Cc1cc(-c2ccc(N)c(C)c2)ccc1N`, the compound was classed as inactive.

For `CC(C)(O)C(=O)Nc1ccc([N+](=O)[O-])c(C(F)(F)F)c1`, the call was inactive.

On to `c1cc2ccc3cccc4ccc(c1)c2c34`, for which the outcome was inactive.

A further assay concerns zebrafish Peroxisome Proliferator-activated Receptor gamma (PPARg), gene 557037. Description: ATG_zfPPARg_XSP2: Attagene TRANS-FACTORIAL Multi-Species (XSP2) HepG2 Assay for zebrafish Peroxisome Proliferator-activated Receptor gamma (PPARg) (AID 2283833).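 Further: reporter mRNA from a zebrafish PPARg GAL4 chimera measured by RT-PCR and capillary electrophoresis; actives increase reporter signal over DMSO so AC50 reflects activation.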 The gist of the method:
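HepG2, transient MRTU transfection, 24 h compound; zfPPARg-GAL4 reporter mRNA by RT-PCR + capillary electrophoresis; gain-of-signal vs DMSO.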
On to `Oc1ccc(C(c2ccc(O)cc2)(C(F)(F)F)C(F)(F)F)cc1`, for which the call was inactive.

Regarding `CCOC(=O)C(O)(c1ccc(Cl)cc1)c1ccc(Cl)cc1`, the result was inactive.

For the compound `CC(c1ccc(O)cc1)(c1ccc(O)cc1)c1ccc(O)cc1`, the compound was classed as inactive.

Take `Cc1cc(-c2ccc(N)c(C)c2)ccc1N`: the AC50 is 10.8 µM (active) and the compound was called inactive.

Take `c1cc2ccc3cccc4ccc(c1)c2c34`: the compound was called inactive.

A further assay deals with turtle Thyroid Hormone Receptor, alpha (TRa), gene 101949057. Nature of the assay: ATG_trTRa_XSP2: Attagene TRANS-FACTORIAL Multi-Species (XSP1) HepG2 Assay for turtle Thyroid Hormone Receptor, alpha (TRa) (AID 2283834).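 Further: hits raise reporter mRNA over the DMSO baseline so AC50 marks activators.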 The gist of the method: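 Multiplexed TRANS reporter assay; HepG2 carrying NR-Gal4 constructs treated 24 h. mRNA of the GAL4-UAS reporter quantified via labelled RT-PCR fragments on a genetic analyzer, vs DMSO negative control.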
Turning to `Oc1ccc(C(c2ccc(O)cc2)(C(F)(F)F)C(F)(F)F)cc1`, the result was inactive.

As to `ClC(Cl)=C(c1ccc(Cl)cc1)c1ccc(Cl)cc1`, the compound was called inactive.

Turning to `CCOC(=O)C(O)(c1ccc(Cl)cc1)c1ccc(Cl)cc1`, the outcome was inactive.

On to `CC(c1ccc(O)cc1)(c1ccc(O)cc1)c1ccc(O)cc1`, for which the call was inactive.

As for `CC(C)(c1ccccc1)c1ccc(O)cc1`, the compound was called inactive.

As to `Cc1cc(-c2ccc(N)c(C)c2)ccc1N`, the compound was called inactive.

In the case of `C[C@]12CCC(=O)C=C1CC[C@@H]1[C@@H]2CC[C@@]2(C)[C@H]1CC[C@]2(C)O`, the outcome was inactive.

On to `CC(C)(O)C(=O)Nc1ccc([N+](=O)[O-])c(C(F)(F)F)c1`, for which the result was inactive.

On to `c1cc2ccc3cccc4ccc(c1)c2c34`, for which the result was inactive.

As to `C[C@]12CCC(=O)C=C1CC[C@@H]1[C@@H]2CC[C@]2(C)C(=O)CC[C@@H]12`, the call was inactive.

Consider `CCC(=O)O[C@H]1CC[C@H]2[C@@H]3CCC4=CC(=O)CC[C@]4(C)[C@H]3CC[C@]12C`, for which the compound was called inactive.

Tested on in another assay: not listed separately
Nature of the assay: ATG_M_61_XSP2: Attagene TRANS-FACTORIAL Multi-Species (XSP2) HepG2 Assay for M61 Transcription Factor (Internal Marker) (AID 2283835; active means hit-call score of the fitted dose curve at least 0.9, where 1 is the maximum; inactive means score below 0.9;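 further: active means a rise in signal above the DMSO baseline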). How it is done:
ATG_XSP2_multi-species_TRANS is a cell-based, multiplexed assay created by modifying the existing Attagene TRANS-FACTORIAL system to include a panel of nuclear receptors from some or all the following species: human (Homo sapiens), mouse (Mus musculus), frog (Xenopus laevis), zebrafish (Danio rerio), chicken (Gallus gallus), and turtle (Chrysemys picta). The ECOTOX-FACTORIAL format uses HepG2, a human liver cell line, with measurements taken at 24 hours after chemical dosing in a 24-well plate. Xsp2 included 3 nM 6-alpha-fluorotestosterone and 1.5 nM norgestrel to stimulate the androgen receptor.ATG_M_61_XSP2 is one of 29 assay components measured or calculated from the ATG_XSP2_multi-species_TRANS assay. It is designed to make measurements of mRNA induction, a form of inducible reporter, as detected with fluorescence intensity signals by Reverse transcription polymerase chain reaction (RT-PCR) and Capillary electrophoresis technology.This assay endpoint, ATG_M_61_XSP2, was analyzed in the positive analysis fitting direction relative to DMSO as the negative control and baseline of activity. Using a type of inducible reporter, measures of mRNA for gain-of-signal activity can be used to understand the background control at the transcription factor-level as they relate to the gene. Furthermore, this assay endpoint can be referred to as a secondary readout, because this assay has produced multiple assay endpoints where this one serves a background control function. To generalize the intended target to other relatable targets, this assay endpoint is annotated to the background measurement intended target family, where the subfamily is internal marker.
Human liver HepG2 cells are transiently transfected with multiple reporter transcription units (MRTUs) in 6-well plates using FuGene 6 reagent (Roche; 3 ml FuGene/1 mg DNA). The MRTU constructs are regulated by a cis-regulating element (promoter). […] A major difference between the CIS and TRANS system is that in CIS activities of endogenous TFs are measured, whereas the TRANS assay evaluates changes in activities of exogenous, chimeric NR-Gal4 proteins. […] At the end of 24 hour incubation, total RNA was isolated using TriZol reagent (Invitrogen). The isolated RNA is then reverse-transcribed using oligo(dT) primer and Mo-MLV reverse transcriptase (Invitrogen) with DNAse I (Ambion) treatment for 30 min. The one-tenth of the produced cDNA was amplified by PCR using Taq DNA polymerase (Invitrogen) and two reporter sequence-specific primers. The PCR products were fluorescently labeled by primer extension with 6-arboxyfluorescein (6-FAM) 5'-labeled reporter sequence-specific primer (2 min at 95 C, 20 s at 68 C and 10 min at 72 C) and these products were digested with 5U of HpaI (New England Biolabs) for 2h at 37 C. The fragments were purified using Qiaquick PCR columns (Qiagen), analyzed on an ABI 3130xL genetic analyzer (Applied Biosystems) with peak positions identified by using a set of X-rhodamine (ROX)-labeled MapMarker1000 molecular weight standards (BioVentures). The raw capillary electrophoresis data was processed using Attagraph software (Attagene).
`CCOC(=O)C(O)(c1ccc(Cl)cc1)c1ccc(Cl)cc1`: the compound was classed as inactive.

Take `CC(c1ccc(O)cc1)(c1ccc(O)cc1)c1ccc(O)cc1`: the compound was called inactive.

Take `CC(C)(c1ccccc1)c1ccc(O)cc1`: the compound was called inactive.

`C[C@]12CCC(=O)C=C1CC[C@@H]1[C@@H]2CC[C@@]2(C)[C@H]1CC[C@]2(C)O`: the call was inactive.

As to `CC(C)(O)C(=O)Nc1ccc([N+](=O)[O-])c(C(F)(F)F)c1`, the compound was classed as inactive.

Turning to `C[C@]12CCC(=O)C=C1CC[C@@H]1[C@@H]2CC[C@]2(C)C(=O)CC[C@@H]12`, the compound was classed as inactive.

Consider `CCC(=O)O[C@H]1CC[C@H]2[C@@H]3CCC4=CC(=O)CC[C@]4(C)[C@H]3CC[C@]12C`, for which the result was inactive.

Regarding `Clc1ccc(C(c2ccccc2Cl)C(Cl)(Cl)Cl)cc1` (stereo not given), the outcome was inactive.

The next assay deals with zebrafish Thyroid Hormone Receptor beta (TRb), thrb (gene 30607) (UniProt Q9PVE4). Nature of the assay: ATG_zfTRb_XSP2: Attagene TRANS-FACTORIAL Multi-Species (XSP1) HepG2 Assay for zebrafish Thyroid Hormone Receptor beta (TRb) (AID 2283836). The gist of the method: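 Human liver HepG2, transient MRTU transfection (NR-Gal4 chimeras, GAL4-UAS reporters); 24 h compound exposure; total RNA → oligo(dT) RT → PCR → 6-FAM label → HpaI cut → CE fluorescence. DMSO = negative control/baseline.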
Chain of zebrafish Thyroid Hormone Receptor beta (TRb), thrb (gene 30607) (Q9PVE4 whole entry, looked up, the tested form may be a part): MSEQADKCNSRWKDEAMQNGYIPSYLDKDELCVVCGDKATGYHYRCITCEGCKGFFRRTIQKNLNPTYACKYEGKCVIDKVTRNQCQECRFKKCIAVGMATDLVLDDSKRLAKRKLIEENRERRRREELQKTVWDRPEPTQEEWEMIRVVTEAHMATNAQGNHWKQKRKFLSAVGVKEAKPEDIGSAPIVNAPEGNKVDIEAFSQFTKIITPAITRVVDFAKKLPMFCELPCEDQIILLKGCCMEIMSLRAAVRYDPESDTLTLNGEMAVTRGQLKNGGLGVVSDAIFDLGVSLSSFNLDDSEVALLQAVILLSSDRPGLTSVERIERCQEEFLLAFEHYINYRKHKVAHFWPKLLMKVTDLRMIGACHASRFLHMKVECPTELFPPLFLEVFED
On to `ClC(Cl)=C(c1ccc(Cl)cc1)c1ccc(Cl)cc1`, for which the call was inactive.

In the case of `CCOC(=O)C(O)(c1ccc(Cl)cc1)c1ccc(Cl)cc1`, the compound was called inactive.

As for `CC(c1ccc(O)cc1)(c1ccc(O)cc1)c1ccc(O)cc1`, the call was inactive.

Consider `CC(C)(c1ccccc1)c1ccc(O)cc1`, for which the call was inactive.

Regarding `Cc1cc(-c2ccc(N)c(C)c2)ccc1N`, the compound was called inactive.

With `CC(C)(O)C(=O)Nc1ccc([N+](=O)[O-])c(C(F)(F)F)c1`, the outcome was inactive.

`c1cc2ccc3cccc4ccc(c1)c2c34`: the compound was called inactive.

Regarding `C[C@]12CCC(=O)C=C1CC[C@@H]1[C@@H]2CC[C@]2(C)C(=O)CC[C@@H]12`, the result was inactive.

Turning to `CCC(=O)O[C@H]1CC[C@H]2[C@@H]3CCC4=CC(=O)CC[C@]4(C)[C@H]3CC[C@]12C`, the call was inactive.
